Source: PubChem (National Center for Advancing Translational Sciences (NCATS))
Only a selection was taken, and hits are over-represented in it overall.
TRb-SRC2 inh: TRbeta-SRC2 interaction inhibition. TRbeta-SRC2 peptide binding, fluorescence polarization; receptor liganded with 1 µM T3. Potency, µM (top dose mostly 106 µM), for the others: top-dose activity change, negative = inhibition, usual class: inhibitors. actives 0.065% (n = 280,000). AID 1469; active means well fitted inhibition curve with a large enough effect; inconclusive means small, poorly fitted or top-dose-only effect, or effect the other way;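 further: plate controls were bound peptide for no effect and peptide without receptor for full effect; nearly all actives have a fitted effect of over 50% in size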
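Human TRb LBD (0.6 uM) plus Texas Red-labeled SRC2 peptide (20 nM), 1uM T3, 5% DMSO, 5 hr at ambient temperature. Decreased polarization (555/632 nm) flags inhibition; data normalized to free and bound peptide controls.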
TexasRed fluor: Texas Red fluorescence interference in TRb-SRC2 counter-screen. TRb/SRC2 Texas Red total fluorescence interference. actives 0.29% (n = 280,000). Potency, µM (series often up to 106 µM), inactives show top-dose fluorescence change, negative = quenching; active means well fitted curve in either direction with a large enough effect; inconclusive means small, poorly fitted or top-dose-only effect; further: on the % scale 0 is the no-effect control and ±100 the full control effect
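Human TRβ ligand-binding domain (0.6 uM) and Texas Red SRC2 peptide (20 nM) in Tris buffer with 1 uM T3 and 5% DMSO were incubated with pinned compound for 5 hr at ambient temperature. Total fluorescence was computed as S + 2P (555/632 nm).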
ERG Ets-DNA blk: blocks human ERG Ets domain binding to DNA; fluorescence polarization, His-ERG Ets domain / labelled DNA; Potency, µM (doses to about 76.9 µM), for inactives: at the top dose FP activity, negative = inhibition, most hits filed as inhibitors; actives 0.028% (n = 370,000); active means well fitted inhibition curve with a large enough effect in the polarisation, with a control signal flat; inconclusive means small, poorly fitted or top-dose-only effect, or effect the other way, or a change in a side signal; inactive means no such curve, though single readings can be large or run the other way; the % refers to the polarisation;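 further: polarization taken with two DNA probes labelled with fluorescein and Texas red; % of control where 0% means no effect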
Target sequence (P11308 whole entry, looked up, the tested form may be a part): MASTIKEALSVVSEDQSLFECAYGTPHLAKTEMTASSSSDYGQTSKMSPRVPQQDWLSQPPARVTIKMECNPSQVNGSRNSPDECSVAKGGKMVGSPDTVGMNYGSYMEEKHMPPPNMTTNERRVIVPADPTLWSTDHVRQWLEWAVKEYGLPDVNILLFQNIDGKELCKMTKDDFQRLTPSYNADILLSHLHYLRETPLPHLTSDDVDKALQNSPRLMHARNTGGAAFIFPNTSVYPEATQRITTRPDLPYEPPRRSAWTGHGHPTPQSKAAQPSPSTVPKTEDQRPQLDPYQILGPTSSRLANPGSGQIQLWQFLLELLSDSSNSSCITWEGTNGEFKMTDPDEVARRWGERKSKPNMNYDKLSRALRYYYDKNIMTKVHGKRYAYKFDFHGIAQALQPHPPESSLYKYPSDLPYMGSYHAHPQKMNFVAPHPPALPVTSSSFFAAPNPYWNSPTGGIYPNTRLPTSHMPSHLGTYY
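His-tagged ERG Ets domain (1 uM in the protein solution; 300mM KCl, 50mM Tris-HCl, 1mM EDTA, 1mM DTT, pH 7.5) received compound, then a probe mix of 5 nM fluorescein-DNA and 100nM Texas-615-DNA. Fluorescence polarization was read for both dyes.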
Starred values were filed as active, the others as inactive; ? = inconclusive; nt = not tested or not shown; ! = not active in a repeat; [ ] = another dose, or the depositor's remark. Potency means the concentration at half of the fitted maximal effect.

SMILES	TRb-SRC2 inh	TexasRed fluor	ERG Ets-DNA blk
CCOc1cc(CNc2ccc(O)cc2)cc(Br)c1OCc1ccccc1F	32µM*	?	-26%
CC(C)c1ccc(C(C)C)cc1	4%[201 µM]	-3%[201 µM]	nt
CCCCNS(=O)(=O)c1ccccc1	-3%[201 µM]	-3%[201 µM]	nt
CCCCOCCOCCO	-8%[201 µM]	-2%[201 µM]	nt
CC/C=C\C/C=C\C/C=C\C/C=C\C=C\C(O)CCCC(=O)O (stereo not given)	-2%	1%	nt
CCC1(CC)C(=O)C2=C3C1[C@H](C(=O)OC)CC(C(=O)OC)C[C@H]3n1c(=O)n(-c3ccccc3)c(=O)n1[C@H]2C (stereo not given in full)	?	45µM*[fluorescent]	2%
COc1ccc(OC(C)C(=O)NCc2nc(-c3ccc(Cl)cc3)no2)cc1 (stereo not given)	2%	3%	3%
Cc1ccc2c(c1)-c1ncc(C(=O)c3ccccc3O)cc1CO2	6%	4%	-2%
Cc1cc(=O)c2c(O)c3c(O)cc(O)c4c5c(O)cc(O)c6c(O)c7c(=O)cc(C)c8c1c2c(c34)c(c65)c78	13µM*	14µM*[fluorescent]	nt
Cc1nc(-n2nc(C)c(Cc3ccccc3Cl)c2C)sc1C(=O)N1CCCCC1C (stereo not given)	-9%	-4%	-1%
Cn1c(=O)c(C#N)c(-c2ccc(F)cc2)c2cc(C(=O)c3cc(Cl)cc(Cl)c3O)cnc21	3%	-5%	-6%
O=C1NC(=Nc2ccccc2)S/C1=C\C=C\c1ccco1	6%	1%	9%
CCN(C(=O)CSc1nnc(-c2cc3occc3n2C)n1-c1ccccc1C)c1cccc(C)c1	3%	-7%	-4%
O=C(Nc1cc2c(cc1C(=O)c1ccccc1Br)OCCO2)c1ccccc1	-1%	-15%	-2%
CC(=O)Nc1ccc2c(c1)C(C)(C)C(C)N2C (stereo not given)	?	40µM*[fluorescent]	33%
Cc1sc2ncn(CC(=O)N(C)c3cccc(C(F)(F)F)c3)c(=O)c2c1S(=O)(=O)N1CCN(c2ncccn2)CC1	-25%[53 µM]	0.079µM*[quencher]	7%
CCN1CCN(Cc2c(O)ccc3cc(-c4ccc(OC)cc4)c(=O)oc23)CC1	0%	-1%	-1%
CCCCC(C)/C=C(C)/C=C(\C)C(=O)NC1=CC(O)(/C=C/C=C/C=C/C(=O)NC2=C(O)CCC2=O)C2OC2C1=O (stereo not given)	-13%	-18%	nt
CC(C)(N=C=O)c1cccc(C(C)(C)N=C=O)c1	0%[201 µM]	-6%[201 µM]	nt
Cc1ccc(CNc2ncnc3onc(-c4ccc(F)cc4)c23)cc1	-19%	0.089µM*[quencher]	4%
CCc1ccc(/C(C)=N\Nc2ccc([N+](=O)[O-])cc2)cc1	-1%	2%	-1%
O=Cc1ccc(-c2cccs2)s1	nt	nt	10%
O=c1[nH]c(=O)c2[nH]cnc2[nH]1	5%[201 µM]	-1%[201 µM]	nt
CC(=O)OCCn1c2nc(=O)[nH]c(=O)c-2nc2cc(C)c(C)cc21	-7%	-6%	35µM*
Cc1cccc(N2CCN(S(=O)(=O)c3ccc4c(c3)C(C(C)C)C(=O)N4)CC2)c1C (stereo not given)	0%	-4%	-8%
SMILES	TRb-SRC2 inh	TexasRed fluor	ERG Ets-DNA blk
CCCCCCCCCCCC[N+](C)(C)C	8%[201 µM]	-2%[201 µM]	nt
Cc1ccc(CN(Cc2ccco2)C(=O)COc2ccc(C(C)C)cc2)cc1	?	0.0006µM*[quencher]	3%
O=C(NCC(c1cccnc1)N1CCc2ccccc21)c1ccc(F)cc1 (stereo not given)	?	0.079µM*[quencher]	2%
Nc1nc(-c2c[nH]c3ccccc23)cs1	17%	35µM*[fluorescent]	-12%
CN1/C(=C\C=C2/SC(=S)N(CC(=O)O)C2=O)C(C)(C)c2ccccc21	?	45µM*[fluorescent]	?
COc1ccc(NC(=O)CC(C)S(=O)(=O)c2ccc3c(c2)NC(=O)CO3)cc1OC (stereo not given)	-2%	-4%	4%
COc1ccc(N=C2NC(=O)S/C2=C\c2ccc(N(C)C)cc2)cc1	32µM*	50µM*[fluorescent]	38%
C[C@]12CC[C@@H]3c4ccc(O)cc4CC[C@H]3[C@@H]1CCC2OC(=O)CCC1CCCC1 (stereo not given in full)	0%	0%	nt
CCn1c(=O)cc(OCC(=O)N2CCN(c3cccc(Cl)c3)CC2)c2ccccc21	-7%	?	2%
O=C(NCCc1csc(-c2ccccc2)n1)c1c(F)cccc1Cl	4%	-1%	-2%
O=C=NC1CCC(CC2CCC(N=C=O)CC2)CC1 (stereo not given)	6%[201 µM]	0%[201 µM]	nt
CN(C)/C=C1\SC(=S)N(c2ccc(Br)cc2)C1=O	?	32µM*[fluorescent]	130%
Cc1ccccc1NS(=O)(=O)c1ccc(OCCNS(C)(=O)=O)cc1	-4%[53 µM]	-1%[53 µM]	7.1µM*
CCc1ccc(NC(=O)C(NS(=O)(=O)c2cccs2)C(C)C)cc1 (stereo not given)	3%	-5%	1%
CCOC(=O)c1[nH]c2ccccc2c1NC(=O)c1ccccc1OC	-4%	-3%	-2%
CCOCCOCCOC(C)=O	6%[201 µM]	-5%[201 µM]	nt
CC(C)(C)C1CCc2c(sc3nc(-c4cc5cc(Cl)ccc5oc4=O)[nH]c(=O)c23)C1 (stereo not given)	-8%	-4%	-2%
CC(=O)c1[nH]c(C)c(C(=O)NCc2ccc(Cl)cc2)c1C	-25%	1122µM*[quencher]	9%
CC1Cc2ccccc2N1C(=O)CSc1nc2ccc(NC(=O)COc3ccccc3)cc2s1 (stereo not given)	5%	7%	8%
COc1ccccc1C(=O)Nc1c(C(=O)NC(C)(C)C)oc2ccccc12	5%	2%	-8%
CCC(=O)Nc1cc2c(cc1C(=O)c1ccccc1)OCCO2	?	28µM*[fluorescent]	3%
COc1ccc2noc3c2c1C(=O)c1ccccc1-3	nt	nt	46%
CCCn1cc(S(=O)(=O)c2ccc(C)c(C)c2)c(=O)c2cc(F)c(N3CCC(C)CC3)cc21	-6%	?	-3%
CC(C)CC(=O)n1nc(-c2cccnc2)nc1NCc1ccc(F)cc1	-6%	0.089µM*[quencher]	0%
C/C(=N\NC(=O)c1ccc(C)cc1C)c1ccc2c(c1)OCO2	2%	0%	0%
SMILES	TRb-SRC2 inh	TexasRed fluor	ERG Ets-DNA blk
COc1ccc(Cl)cc1NC(=O)CN1C(=O)C(C)(C)c2cc(S(=O)(=O)N3CCCCC3)ccc21	4%	-15%	-6%
O=S(=O)(O)c1ccc2c(c1)-c1nc-2nc2[nH]c(nc3nc(nc4[nH]c(n1)c1ccc(S(=O)(=O)O)cc41)-c1ccc(S(=O)(=O)O)cc1-3)c1ccc(S(=O)(=O)O)cc21	?	2.2µM*[quencher]	nt
CC(=O)c1sc(Nc2nc3cc4c(cc3s2)OCO4)nc1C	0%	-2%	11%
C=CC(=O)OCCOc1ccccc1	?	3%[201 µM]	nt
Cc1cccc(OCC(=O)NCC2(N3CCN(C)CC3)CCCCC2)c1C	-10%	1259µM*[quencher]	0%
Cc1ccc2oc(C(=O)Nc3ccc(S(=O)(=O)Nc4nccc(C)n4)cc3)cc(=O)c2c1	0%	?	8%
Cc1cccc(NS(=O)(=O)c2ccc3[nH]c4c(c3c2)CCCCCC4)c1	0%	3%	-2%
Nc1c(C(=O)NCC2CCCO2)sc2nc3c(c(-c4ccco4)c12)CC/C3=C\c1ccco1 (stereo not given)	9%	11µM*[quencher]	-8%
CCCn1cc(S(=O)(=O)c2ccc(C)c(C)c2)c(=O)c2cc(F)c(N3CCCCC3)cc21	-21%	282µM*[quencher]	5%
CN(C)S(=O)(=O)c1ccc2c(c1)N(CC(=O)N1CCN(c3ccc(F)cc3)CC1)CCS2	1%	-3%	3%
CCOC(=O)c1[nH]c(C)c(C(=O)NCc2ccc(Cl)cc2)c1C	-3%	-4%	-6%
CCc1ccc(NC(=O)c2cc3c(COC(C)=O)cnc(C)c3oc2=O)cc1	-3%	0%	-2%
